# Test results: PubChem BioAssay
# The source made the active and inactive calls.
# How the values were obtained:
# Albumin (Bos taurus) = Albumin (Bos taurus) (UniProt P02769); experiment: compounds binding labelled BSA control protein – biochemical, small-molecule microarray, Alexa647 label, 635/667 nm fluorescence, artefact control for SMM control protein annotation, profiling panel (AID 1118); details: BSA-A647 binding, fluorescence 635 nm, higher = more signal;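 further: score merges 667 nm emission intensity and signal-to-noise per printed compound spot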
# [1] = probe aXIP binding to arrayed compounds – biochemical, NeuroSMM set, 635/667 nm fluorescence, primary screen (AID 1119); details: small-molecule microarray, higher = more signal, called active from +8 up or from −8 down;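 further: probe is the protein aXip251-270 applied at 1 µg/mL to compound-printed slides; binding of probe to printed compounds measured as 667 nm fluorescence plus signal to noise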
# [2] = probe aNOTCH3 binding on compound microarray – biochemical, small-molecule microarray, 635/667 nm fluorescence, primary screen (AID 1120); details: higher = more signal;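 further: probe is a biotin-tagged antibody raised against NOTCH3 rather than NOTCH3 protein; score merges spot fluorescence near 667 nm with spot signal to noise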
# [3] = probe aNOTCH2 binding on compound microarray – biochemical, small-molecule microarray, 635/667 nm fluorescence, primary screen (AID 1121); details: higher = more signal;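 further: score merges feature fluorescence read at 667 nm with its signal to noise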
# [4] = molecular target: Carbonic anhydrase 2 (Homo sapiens) (UniProt P00918); experiment: compounds binding carbonic anhydrase 2 – biochemical, small-molecule microarray, Alexa647-labelled CAII, profiling panel (AID 1122); details: CAII-A647 binding fluorescence, higher = more signal
# [5] = COS7 lysate on small-molecule microarray, probe aHis, 635 nm (AID 1123); details: COS7 cell lysate, fluorescence, higher = more signal;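 further: z-score combines 667nm fluorescence intensity with signal-to-noise per printed compound spot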
# [6] = probe aLAP1 signal on lysate-treated microarray – cell lysate, small-molecule microarray, COS7 lysate, primary screen (AID 1124); details: probe aLAP1, fluorescence, higher = more signal;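 further: lysate comes from COS7 cells expressing LAP1 and is applied at 0.3 µg/mL; score merges spot fluorescence near 667 nm with signal-to-noise over triplicate slides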
# Sam68 (KHDRBS1) = experiment: compounds binding KHDRBS1 protein – biochemical, small-molecule microarray, 635 nm fluorescence, primary screen (AID 1125); details: higher = more signal;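 further: score merges 667 nm channel intensity with signal to noise over triplicate slides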
# [7] = system: Chordin-like protein 2 (CHRDL2); experiment: compounds binding chordin-like 2 – biochemical, small-molecule microarray, 635 nm fluorescence, primary screen (AID 1126); details: fluorescence 635 nm, higher = more signal;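 further: printed compound slides probed with Chrdl2 protein at 4 µg/mL for 1 h at 4 C; score merges 667 nm emission intensity with signal to noise over three replicate slides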
# [8] = molecular target: Concanavalin-A (Canavalia ensiformis) (UniProt P02866); experiment: compounds binding concanavalin A lectin – biochemical, small-molecule microarray, Alexa647 label, 635 nm, artefact control for SMM control protein annotation, primary screen (AID 1127); details: ConA-A647 binding fluorescence, higher = more signal;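 further: z combines 667 nm emission intensity with signal-to-noise across three replicate slides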
# [9] = compounds binding Alexa647 anti-His antibody – biochemical, small-molecule microarray, 635 nm fluorescence, artefact control for SMM control protein annotation, primary screen (AID 1128); details: higher = more signal;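 further: score merges feature fluorescence with signal-to-noise for each printed compound spot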
# [10] = system: Human papillomavirus type 1a E7 protein (residues 1-88); experiment: HPV1a E7 small-molecule binders, primary screen, biochemical, small-molecule microarray, residues 1-88, 635 nm (AID 1129); details: small-molecule microarray binding, fluorescence 635 nm; higher = more signal
# [11] = molecular target: Focal adhesion kinase 1 (Homo sapiens) (UniProt Q05397); experiment: PTK2 protein binding on printed compound slides – biochemical, small-molecule microarray, 635/667 nm fluorescence, BSA, DTT, primary screen (AID 1130); details: 635 nm fluorescence, higher = more signal;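 further: composite of spot emission at 667 nm and signal to noise over triplicate slides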
# [12] = system: Fibrinogen (Alexa647-labelled); experiment: Alexa647-fibrinogen binding to printed small molecules – biochemical, small-molecule microarray, 635/667 nm fluorescence, artefact control for SMM control-protein annotation, profiling panel (AID 1131); details: fibrinogen-A647 binding fluorescence, higher = more signal;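 further: z-score merges 667 nm fluorescence with per-spot signal-to-noise over triplicate slides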
# [13] = molecular target: Follistatin (Homo sapiens) (UniProt P19883); experiment: FST protein binding to printed compounds – biochemical, small-molecule microarray, 635/667 nm fluorescence, primary screen (AID 1132); details: 635 nm fluorescence, higher = more signal
# [14] = molecular target: Fibroblast growth factor 2 (Homo sapiens) (UniProt P09038); experiment: basic fibroblast growth factor binding to printed compounds – biochemical, small-molecule microarray, 635/667 nm fluorescence, primary screen (AID 1133); details: FGF2, fluorescence 635/667, higher = more signal
# [15] = JC-1 mitochondrial potential readout, lung cancer cells – cell-based, A549, JC-1 fluorescence, basal, 24 h, 100 nL, profiling panel (AID 1138); details: higher = more signal;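 further: A549 lung adenocarcinoma cells under basal conditions with no added stimulus; test concentration not given here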
# Lefty1 = Lefty1 protein binding to printed compounds – biochemical, small-molecule microarray, 635/667 nm fluorescence, primary screen (AID 1139); details: fluorescence 635/667, higher = more signal
# [16] = system: wheat germ agglutinin (Triticum aestivum), Alexa647-labelled; experiment: Alexa647-WGA lectin binding to printed small molecules – biochemical, small-molecule microarray, 635/667 nm fluorescence, artefact control for SMM control-protein annotation, profiling panel (AID 1140); details: WGA-A647 binding, 635 nm fluorescence, higher = more signal;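 further: score merges 667 nm feature emission with signal to noise over triplicate slides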
# [17] = molecular target: Luciferin 4-monooxygenase (Photinus pyralis) (UniProt P08659); experiment: inhibition of purified Photinus pyralis luciferase – biochemical, luminescence, purified enzyme, 2006 set, primary screen (AID 1141); details: purified firefly luciferase, SteadyGlo luminescence, 30 min; higher = more signal, called active from +8 up or from −8 down;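 further: cell-free assay with purified firefly luciferase at 100 ng per well in PBS; test concentration not given here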
# Sequence of Luciferin 4-monooxygenase (Photinus pyralis) (P08659 whole entry, looked up): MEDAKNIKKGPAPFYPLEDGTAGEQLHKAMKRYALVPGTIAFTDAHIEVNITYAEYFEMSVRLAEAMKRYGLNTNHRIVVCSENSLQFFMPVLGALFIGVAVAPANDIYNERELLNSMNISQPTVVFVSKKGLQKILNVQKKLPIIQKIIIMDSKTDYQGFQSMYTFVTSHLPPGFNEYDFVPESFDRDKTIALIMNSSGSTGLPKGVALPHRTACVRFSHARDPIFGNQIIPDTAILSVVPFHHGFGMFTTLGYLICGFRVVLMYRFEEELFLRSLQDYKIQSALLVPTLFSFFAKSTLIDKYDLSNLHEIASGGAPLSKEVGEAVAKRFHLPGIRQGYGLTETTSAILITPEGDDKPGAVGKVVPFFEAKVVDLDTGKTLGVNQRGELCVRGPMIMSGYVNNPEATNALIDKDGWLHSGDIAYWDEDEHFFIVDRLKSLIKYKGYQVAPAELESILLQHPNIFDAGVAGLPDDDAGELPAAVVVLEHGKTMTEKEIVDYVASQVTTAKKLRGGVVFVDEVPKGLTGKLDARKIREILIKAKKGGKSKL
# Sequence of Follistatin (Homo sapiens) (P19883 whole entry, looked up): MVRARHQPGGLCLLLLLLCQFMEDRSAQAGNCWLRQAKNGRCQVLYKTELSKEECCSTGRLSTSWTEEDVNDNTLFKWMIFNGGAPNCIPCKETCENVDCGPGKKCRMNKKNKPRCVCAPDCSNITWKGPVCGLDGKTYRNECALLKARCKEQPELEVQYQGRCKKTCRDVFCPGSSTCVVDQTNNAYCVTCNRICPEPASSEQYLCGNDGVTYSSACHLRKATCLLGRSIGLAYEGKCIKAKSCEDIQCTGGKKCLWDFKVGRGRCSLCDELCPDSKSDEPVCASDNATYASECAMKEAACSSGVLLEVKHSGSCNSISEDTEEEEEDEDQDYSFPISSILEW
# Sequence of Focal adhesion kinase 1 (Homo sapiens) (Q05397 whole entry, looked up): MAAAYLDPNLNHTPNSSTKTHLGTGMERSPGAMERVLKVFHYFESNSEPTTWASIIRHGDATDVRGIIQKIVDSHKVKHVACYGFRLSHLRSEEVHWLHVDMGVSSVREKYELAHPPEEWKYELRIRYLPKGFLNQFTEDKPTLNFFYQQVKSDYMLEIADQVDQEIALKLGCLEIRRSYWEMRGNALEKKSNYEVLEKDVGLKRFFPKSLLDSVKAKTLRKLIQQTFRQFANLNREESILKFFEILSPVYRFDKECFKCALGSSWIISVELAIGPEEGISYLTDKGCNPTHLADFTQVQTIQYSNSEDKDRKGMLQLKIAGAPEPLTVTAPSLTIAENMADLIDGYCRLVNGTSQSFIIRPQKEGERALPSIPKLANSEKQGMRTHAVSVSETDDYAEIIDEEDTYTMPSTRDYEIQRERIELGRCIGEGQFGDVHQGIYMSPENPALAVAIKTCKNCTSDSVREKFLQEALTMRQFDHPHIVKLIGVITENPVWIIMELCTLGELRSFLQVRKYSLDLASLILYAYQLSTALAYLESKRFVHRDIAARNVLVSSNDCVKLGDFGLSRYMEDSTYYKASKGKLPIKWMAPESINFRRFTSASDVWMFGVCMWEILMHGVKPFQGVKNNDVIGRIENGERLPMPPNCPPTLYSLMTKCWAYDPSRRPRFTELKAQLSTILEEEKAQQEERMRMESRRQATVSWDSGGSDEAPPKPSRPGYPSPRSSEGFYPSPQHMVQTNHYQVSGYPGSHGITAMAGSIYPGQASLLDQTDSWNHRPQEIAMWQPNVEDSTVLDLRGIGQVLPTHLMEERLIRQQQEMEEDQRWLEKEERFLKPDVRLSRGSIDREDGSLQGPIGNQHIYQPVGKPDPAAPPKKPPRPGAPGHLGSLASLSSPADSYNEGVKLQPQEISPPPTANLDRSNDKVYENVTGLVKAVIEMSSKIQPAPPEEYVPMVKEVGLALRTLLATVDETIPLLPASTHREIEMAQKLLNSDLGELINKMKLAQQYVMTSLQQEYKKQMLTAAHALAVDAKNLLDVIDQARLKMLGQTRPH
# Sequence of Concanavalin-A (Canavalia ensiformis) (P02866 whole entry, looked up): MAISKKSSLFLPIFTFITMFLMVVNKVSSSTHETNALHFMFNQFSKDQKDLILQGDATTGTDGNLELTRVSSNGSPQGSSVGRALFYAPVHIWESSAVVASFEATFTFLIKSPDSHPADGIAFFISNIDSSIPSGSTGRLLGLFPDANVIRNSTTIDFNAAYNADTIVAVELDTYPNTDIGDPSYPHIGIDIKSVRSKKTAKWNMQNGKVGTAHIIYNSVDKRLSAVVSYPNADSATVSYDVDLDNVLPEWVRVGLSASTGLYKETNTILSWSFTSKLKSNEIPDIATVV
# Sequence of Fibroblast growth factor 2 (Homo sapiens) (P09038 whole entry, looked up): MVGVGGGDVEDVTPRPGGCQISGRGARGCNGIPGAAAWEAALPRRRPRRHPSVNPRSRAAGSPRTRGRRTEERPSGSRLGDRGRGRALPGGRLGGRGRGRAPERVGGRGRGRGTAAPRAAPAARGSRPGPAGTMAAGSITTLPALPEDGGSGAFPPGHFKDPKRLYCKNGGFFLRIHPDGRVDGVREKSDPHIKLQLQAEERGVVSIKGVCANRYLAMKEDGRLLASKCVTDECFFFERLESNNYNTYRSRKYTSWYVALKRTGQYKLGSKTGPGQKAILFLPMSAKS
# Sequence of Albumin (Bos taurus) (P02769 whole entry, looked up): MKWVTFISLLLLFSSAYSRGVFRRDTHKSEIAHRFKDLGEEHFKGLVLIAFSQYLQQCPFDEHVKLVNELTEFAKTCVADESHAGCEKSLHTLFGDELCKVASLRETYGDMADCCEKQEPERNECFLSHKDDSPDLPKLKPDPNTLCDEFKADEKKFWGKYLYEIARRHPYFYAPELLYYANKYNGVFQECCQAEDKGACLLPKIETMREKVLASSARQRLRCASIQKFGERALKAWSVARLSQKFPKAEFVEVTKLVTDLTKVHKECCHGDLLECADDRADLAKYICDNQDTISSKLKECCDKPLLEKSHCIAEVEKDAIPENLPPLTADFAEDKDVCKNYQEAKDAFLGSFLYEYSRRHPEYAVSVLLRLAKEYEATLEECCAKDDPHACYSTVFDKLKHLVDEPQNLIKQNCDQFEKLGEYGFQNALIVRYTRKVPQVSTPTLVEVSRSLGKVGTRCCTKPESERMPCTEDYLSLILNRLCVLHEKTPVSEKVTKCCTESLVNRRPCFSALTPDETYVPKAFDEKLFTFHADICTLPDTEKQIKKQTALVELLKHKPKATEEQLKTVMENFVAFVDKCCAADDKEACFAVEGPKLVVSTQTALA
SMILES,composite z-score (Albumin (Bos taurus)),composite Z-score [1],composite z-score [2],composite z-score [3],composite z-score [4],composite z-score [5],composite z-score [6],composite z-score (Sam68 (KHDRBS1)),composite z-score [7],composite z-score [8],composite z-score [9],composite z-score [10],composite z-score [11],composite z-score [12],composite z-score [13],composite z-score [14],z-score [15],composite z-score (Lefty1),composite z-score [16],z-score [17]
C=CCC(OC(C)=O)[C@@H]1[C@@H](N(Cc2ccc(-c3cccc(C(F)(F)F)c3)o2)C(=O)c2cccc3ccccc23)c2cc(OCCCO)ccc2N1C(=O)c1ccc2ccccc2c1 (stereo not given in full),-0.119,0.115 (inactive),0.147,-0.12,0.0138,0.289,-0.278,-0.351,0.31,-0.0957,0.272,-0.582,-0.118,-0.425,0.839,0.101,-0.251,0.429,0.0578,1.05 (inactive)
CC(=O)NCCCC[C@@H]1NC(=O)[C@H]2C[C@@H](C(=O)NCCCCCC[N+](C)(C)C)[C@@H](c3ccc(O)cc3)N2C1=O,0.596,0.285 (inactive),-0.0057,-0.0556,0.676,2.2,0.527,1.17,1.4,0.682,1.54,1.08,0.26,-0.0238,1.26,0.862,-0.431,1.41,0.16,0.512 (inactive)
CC(C)C[C@@H]1NC(=O)[C@@]23C(=O)N[C@@H](Cc4ccccc4)C2[C@H](C)[C@@]2(C)O[C@H]2C3/C=C/C/C=C\CNC(=O)[C@@H](CC(C)C)NC1=O (stereo not given in full),0.757,0.183 (inactive),-0.0311,-0.167,0.599,0.925,0.285,1.3,0.732,-1.14,0.455,0.409,-0.0559,0.928,0.797,0.963,0.102,0.84,0.393,-1.23 (inactive)
CCCCCCCCCCC(O)C1C=CC2C(=O)N(C)C(=O)C2N1N1CCCCC1 (stereo not given),-0.377,-0.0231 (inactive),-0.256,-0.135,-0.284,0.879,0.582,-0.555,-2.31,-1.13,0.373,-0.768,0.0399,-1.27,-2.14,-1.02,0.44,-1.84,-0.325,-0.224 (inactive)
NC(=O)[C@@]1(CCS(=O)(=O)c2ccccc2)COC(c2ccc(OCCCO)cc2)=N1,0.336,-0.823 (inactive),0.119,0.327,0.445,0.043,-0.84,-0.0922,-0.536,0.411,0.329,-0.201,-0.0683,0.294,0.112,-0.0653,-0.492,-0.643,1.05,-0.188 (inactive)
O=C1N(Cc2ccccc2)c2ccccc2[C@H]2OC(c3ccc(OCCCO)cc3)=N[C@@]12Cc1ccccc1,-0.465,1.19 (inactive),0.0271,-0.131,0.606,2.42,1.1,1.3,0.41,1.06,2.1,1.19,0.6,0.696,1.35,1.52,-1.4,0.584,0.694,-2.98 (inactive)
CC(C)C[C@@H]1NC(=O)C([C@@H](C)OCc2ccccc2)NC(=O)[C@@]23C(=O)N[C@@H](Cc4ccccc4)C2[C@H](C)[C@@]2(C)O[C@H]2C3/C=C/CC/C=C/CNC1=O (stereo not given in full),0.438,-0.0807 (inactive),-0.0647,-0.128,0.469,0.73,0.184,1.34,0.554,0.329,0.48,0.809,0.87,-0.209,0.761,1.11,0.728,0.659,0.503,0.533 (inactive)
C=CCOC(=O)[C@H]1[C@@H]2C(=O)O[C@@H](c3ccccc3)[C@@H](c3ccccc3)N2[C@@H](c2ccc(OCCOC(=O)[C@H]3C[C@H]4C(=O)NCC(=O)N4[C@H]3c3ccc(O)cc3)cc2)[C@]12C(=O)Nc1ccc(I)cc12,0.163,-0.0149 (inactive),-0.0647,-0.104,0.0742,0.737,0.0174,0.503,0.677,1.13,0.611,0.956,0.351,0.843,1.2,1.53,-1.28,0.971,0.204,-0.8 (inactive)
O=C1O[C@H](c2ccccc2)[C@H](c2ccccc2)N2[C@H]1[C@@H](C(=O)N1CCN(c3ncccn3)CC1)[C@]1(C(=O)Nc3ccccc31)[C@H]2c1ccc(O)cc1,0.753,0.56 (inactive),-0.0932,-0.0438,0.672,2.48,0.445,1.29,-0.0771,1.16,2.34,1.07,0.759,0.635,0.889,0.451,0.028,-0.116,0.185,-1.3 (inactive)
O=C(NCCO)C1=C[C@H](Oc2ccccc2I)[C@@H](O)[C@H](NCc2ccc(F)cc2)C1,-1.89,-0.48 (inactive),-0.161,-0.14,-0.934,-0.809,1,-0.285,-0.0242,-1.83,-0.223,-1.23,-0.279,-2.27,1.31,0.795,-0.697,1.45,-1.25,0.243 (inactive)
